Experimental data: PubChem BioAssay (NCI)
The panel holds about 83,000 compounds, 20% with a hit somewhere; the sample as a whole holds those more often.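 Negative percent growth values reflect cell death: -40 means 40% of the cells present at the start died, and -100 means all died.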 Calls of active or inactive are those of the source. How the source made its calls: active means growth percent below 10; inactive means the rest.

Columns and labels:
Assay in all cases: NCI-60 one-dose screen, 48 h (100 = growth as untreated, 0 = no growth, -100 = all killed)
Conditions in all cases: 10 µM unless noted
HT29 colon = system: HT29 colon
SNB-75 CNS = system: SNB-75 CNS
SNB-19 CNS = system: SNB-19 CNS
U251 CNS = system: U251 CNS
PC-3 prostate = system: PC-3 prostate
SK-MEL-5 melanoma = system: SK-MEL-5 melanoma
UACC-62 melanoma = system: UACC-62 melanoma
LOX IMVI melanoma = system: LOX IMVI melanoma
SK-MEL-28 melanoma = system: SK-MEL-28 melanoma
SK-MEL-2 melanoma = system: SK-MEL-2 melanoma
EKVX NSCLC = system: EKVX NSCLC
SN12C renal = system: SN12C renal
UO-31 renal = system: UO-31 renal
ACHN renal = system: ACHN renal
CAKI-1 renal = system: CAKI-1 renal
A498 renal = system: A498 renal
CCRF-CEM leukemia = system: CCRF-CEM leukemia
MOLT-4 leukemia = system: MOLT-4 leukemia
SR leukemia = system: SR leukemia
TK-10 renal = system: TK-10 renal

Measured: growth

CCCc1cccc(CCC)c1O
inactive: HT29 colon 103% | SNB-75 CNS 118% | SNB-19 CNS 109% | U251 CNS 85.7% | PC-3 prostate 100% | SK-MEL-5 melanoma 104% | UACC-62 melanoma 107% | LOX IMVI melanoma 100% | SK-MEL-28 melanoma 117% | SK-MEL-2 melanoma 133% | EKVX NSCLC 98.9% | SN12C renal 107% | UO-31 renal 98% | ACHN renal 115% | CAKI-1 renal 93.8% | A498 renal 95.5% | CCRF-CEM leukemia 111% | MOLT-4 leukemia 105% | SR leukemia 116%

CN(C)c1ccc2c(c1)/C(=N/O)c1ccccc1-2
inactive: HT29 colon 81.4% | SNB-75 CNS 76.8% | SNB-19 CNS 79.6% | U251 CNS 48.9% | PC-3 prostate 72.3% | SK-MEL-5 melanoma 90.7% | UACC-62 melanoma 64.7% | LOX IMVI melanoma 59.4% | SK-MEL-28 melanoma 75.7% | SK-MEL-2 melanoma 111% | EKVX NSCLC 67.7% | SN12C renal 95.4% | UO-31 renal 64.5% | TK-10 renal 123% | ACHN renal 87.5% | CAKI-1 renal 46.6% | CCRF-CEM leukemia 83.8% | MOLT-4 leukemia 81.2% | SR leukemia 47.1%

Cc1nc(N)[nH]c(=O)c1C
active: SK-MEL-2 melanoma -10.2%
inactive: HT29 colon 107% | SNB-75 CNS 99.4% | SNB-19 CNS 95.4% | U251 CNS 95.4% | PC-3 prostate 117% | SK-MEL-5 melanoma 108% | UACC-62 melanoma 91.1% | LOX IMVI melanoma 102% | SK-MEL-28 melanoma 120% | EKVX NSCLC 100% | SN12C renal 87.4% | UO-31 renal 107% | TK-10 renal 137% | ACHN renal 111% | A498 renal 216% | CCRF-CEM leukemia 94.7% | MOLT-4 leukemia 150% | SR leukemia 92.2%

CC(c1cc(Cl)ccc1O)c1cc(Cl)ccc1O
active: HT29 colon 2.77% | SK-MEL-5 melanoma 7.93% | SK-MEL-2 melanoma -16.8% | UO-31 renal -7.88%
inactive: SNB-75 CNS 35.8% | SNB-19 CNS 68.5% | U251 CNS 19.2% | PC-3 prostate 25.9% | UACC-62 melanoma 44.8% | LOX IMVI melanoma 30.1% | SK-MEL-28 melanoma 33.5% | EKVX NSCLC 41.1% | SN12C renal 39.5% | TK-10 renal 90.7% | ACHN renal 41.4% | CAKI-1 renal 84.9% | A498 renal 81.1% | CCRF-CEM leukemia 33.5% | SR leukemia 53.3%

Nc1ccccc1-c1ccc([N+](=O)[O-])cc1
inactive: HT29 colon 78.1% | SNB-75 CNS 71.9% | SNB-19 CNS 67.3% | U251 CNS 67.4% | PC-3 prostate 38.9% | SK-MEL-5 melanoma 34.8% | UACC-62 melanoma 24.9% | LOX IMVI melanoma 54.7% | SK-MEL-28 melanoma 88.4% | SK-MEL-2 melanoma 24.3% | EKVX NSCLC 74.6% | SN12C renal 60.3% | UO-31 renal 43.3% | ACHN renal 46.1% | CAKI-1 renal 30.3% | A498 renal 75.9% | CCRF-CEM leukemia 24.6% | MOLT-4 leukemia 30.5%

Cc1cc(O)c2c(c1)C[C@H]1[C@@H]3CC[C@H]4CC(=O)CC[C@]4(C)[C@H]3CC(=O)[C@]21C
inactive: HT29 colon 67.6% | SNB-75 CNS 98.4% | SNB-19 CNS 94.5% | U251 CNS 81.6% | PC-3 prostate 80.9% | SK-MEL-5 melanoma 73.3% | UACC-62 melanoma 57.4% | LOX IMVI melanoma 85.1% | SK-MEL-28 melanoma 101% | SK-MEL-2 melanoma 83.3% | EKVX NSCLC 49.8% | SN12C renal 81.3% | UO-31 renal 113% | ACHN renal 94.7% | CAKI-1 renal 83.9% | A498 renal 103% | CCRF-CEM leukemia 58.8% | MOLT-4 leukemia 53.7% | SR leukemia 59.2%

O=C(/C=C/c1cc2ccccc2[nH]c1=O)c1ccc(O)cc1
inactive: HT29 colon 55.5% | SNB-75 CNS 40.3% | SNB-19 CNS 57.4% | U251 CNS 21.9% | PC-3 prostate 10.5% | SK-MEL-5 melanoma 96.1% | UACC-62 melanoma 83.8% | LOX IMVI melanoma 26.8% | SK-MEL-28 melanoma 99.9% | SK-MEL-2 melanoma 83.7% | EKVX NSCLC 87.5% | SN12C renal 47.5% | UO-31 renal 45.6% | TK-10 renal 50.1% | ACHN renal 66.2% | CAKI-1 renal 40.9% | A498 renal 56.2% | MOLT-4 leukemia 30.9%

Clc1cccc(Cc2cn3cc(-c4ccccc4)nc3s2)c1
inactive: HT29 colon 53.4% | SNB-75 CNS 73.8% | SNB-19 CNS 65.8% | U251 CNS 67.7% | PC-3 prostate 51.8% | UACC-62 melanoma 23.3% | LOX IMVI melanoma 23.5% | SK-MEL-28 melanoma 48.8% | SK-MEL-2 melanoma 72% | SN12C renal 68.2% | UO-31 renal 49.7% | TK-10 renal 69.2% | ACHN renal 27.9% | CAKI-1 renal 47.8% | A498 renal 84.9% | CCRF-CEM leukemia 63.4% | MOLT-4 leukemia 64.1%
active: SK-MEL-5 melanoma 2.66%

O=Cc1c[nH]c2ccc(NC(=O)OCc3ccccc3)cc12
inactive: HT29 colon 89% | SNB-75 CNS 87.1% | SNB-19 CNS 89% | U251 CNS 78.8% | PC-3 prostate 48.6% | SK-MEL-5 melanoma 99.1% | UACC-62 melanoma 90.4% | LOX IMVI melanoma 105% | SK-MEL-28 melanoma 145% | EKVX NSCLC 106% | SN12C renal 90.3% | UO-31 renal 106% | TK-10 renal 88.1% | ACHN renal 108% | A498 renal 231% | CCRF-CEM leukemia 83.8% | MOLT-4 leukemia 152% | SR leukemia 80.4%
active: SK-MEL-2 melanoma -19.1%

C[n+]1ccc(Nc2ccc(NC(=O)c3ccc(Nc4cc[n+](C)c5ccc(N)cc45)cc3)cc2)cc1
inactive: HT29 colon 96.9% | SNB-75 CNS 97.2% | SNB-19 CNS 100% | U251 CNS 92% | PC-3 prostate 90.1% | SK-MEL-5 melanoma 90.4% | UACC-62 melanoma 89.2% | LOX IMVI melanoma 103% | SK-MEL-28 melanoma 116% | SK-MEL-2 melanoma 71.5% | EKVX NSCLC 93.9% | SN12C renal 88.4% | UO-31 renal 75.7% | TK-10 renal 108% | ACHN renal 100% | CAKI-1 renal 94.5% | A498 renal 93.9% | CCRF-CEM leukemia 98% | SR leukemia 93.2%

NC(=O)SCC(=O)Nc1ccccc1-c1ccccc1
inactive: HT29 colon 87.2% | SNB-75 CNS 138% | SNB-19 CNS 89.5% | U251 CNS 92.9% | PC-3 prostate 90.2% | SK-MEL-5 melanoma 111% | UACC-62 melanoma 81.5% | LOX IMVI melanoma 90.6% | SK-MEL-28 melanoma 116% | SK-MEL-2 melanoma 88.9% | EKVX NSCLC 121% | SN12C renal 90.7% | UO-31 renal 64.9% | TK-10 renal 106% | ACHN renal 83% | CAKI-1 renal 105% | CCRF-CEM leukemia 103% | MOLT-4 leukemia 98% | SR leukemia 122%

Cc1c(C(N)=O)sc2nc(SCC(=O)Nc3ccc(Cl)cc3)n(-c3ccccc3)c(=O)c12
inactive: HT29 colon 87.9% | SNB-75 CNS 94.3% | SNB-19 CNS 101% | U251 CNS 98.4% | PC-3 prostate 73% | SK-MEL-5 melanoma 110% | UACC-62 melanoma 96.8% | LOX IMVI melanoma 98.1% | SK-MEL-28 melanoma 181% | EKVX NSCLC 98.4% | SN12C renal 95.2% | UO-31 renal 121% | TK-10 renal 52.8% | ACHN renal 106% | A498 renal 192% | CCRF-CEM leukemia 86.3% | MOLT-4 leukemia 156% | SR leukemia 106%
active: SK-MEL-2 melanoma -16.1%

Cn1cc(-c2nc(-c3c[nH]c4ncccc34)cs2)c2cccnc21
inactive: HT29 colon 73.1% | SNB-75 CNS 47.1% | SNB-19 CNS 82.5% | U251 CNS 71.6% | PC-3 prostate 76.6% | SK-MEL-5 melanoma 57.8% | UACC-62 melanoma 58.6% | LOX IMVI melanoma 54.3% | SK-MEL-28 melanoma 90.6% | SK-MEL-2 melanoma 52.7% | EKVX NSCLC 50.5% | SN12C renal 84.4% | UO-31 renal 52.9% | ACHN renal 41.4% | CAKI-1 renal 28.3% | A498 renal 50.1% | CCRF-CEM leukemia 65.3% | MOLT-4 leukemia 69.3%

O=C(O)c1ccccc1C(=O)OC1CCCC2CCCC21 (stereo not drawn)
inactive: HT29 colon 100% | SNB-75 CNS 96.5% | SNB-19 CNS 104% | U251 CNS 114% | PC-3 prostate 97.5% | SK-MEL-5 melanoma 104% | UACC-62 melanoma 97% | LOX IMVI melanoma 95.1% | SK-MEL-28 melanoma 109% | SK-MEL-2 melanoma 136% | EKVX NSCLC 92.4% | SN12C renal 95.8% | TK-10 renal 116% | ACHN renal 103% | CAKI-1 renal 93.1% | CCRF-CEM leukemia 97% | MOLT-4 leukemia 98.7% | SR leukemia 104%

O=[P@@]1(c2ccccc2)O[C@H](COCc2ccccc2)[C@@H](OCc2ccccc2)[C@H](OCc2ccccc2)[C@H]1NCc1ccccc1
active: LOX IMVI melanoma 5.71% | SN12C renal -39.4% | UO-31 renal -7.83% | MOLT-4 leukemia 0.343% | SR leukemia -2.72%
inactive: HT29 colon 10.9% | SNB-75 CNS 27.9% | SNB-19 CNS 33.9% | U251 CNS 20.9% | PC-3 prostate 10.5% | SK-MEL-5 melanoma 38% | UACC-62 melanoma 24% | SK-MEL-28 melanoma 49.2% | SK-MEL-2 melanoma 29.5% | EKVX NSCLC 17.6% | ACHN renal 10% | CCRF-CEM leukemia 15.9%

CC(C)(C)c1cc(O)c(O)c(C(C)(C)C)c1
active: MOLT-4 leukemia 6.61%
inactive: HT29 colon 53.9% | SNB-75 CNS 60.8% | SNB-19 CNS 56.9% | U251 CNS 36% | PC-3 prostate 39.3% | SK-MEL-5 melanoma 70.4% | UACC-62 melanoma 33% | LOX IMVI melanoma 47.3% | SK-MEL-28 melanoma 74.9% | SK-MEL-2 melanoma 76.6% | SN12C renal 60.3% | TK-10 renal 35.8% | ACHN renal 18.3% | A498 renal 60.6% | SR leukemia 11.2%

COc1ccc(-c2nnc(COc3ccc(NC(=O)Nc4cc(C(F)(F)F)cc(C(F)(F)F)c4)cc3F)o2)cc1
inactive: SNB-75 CNS 16.7% | SNB-19 CNS 14.4% | UACC-62 melanoma 16.4% | SK-MEL-28 melanoma 16.6% | TK-10 renal 15.3% | ACHN renal 11% | CAKI-1 renal 12.3% | CCRF-CEM leukemia 16.2%
active: HT29 colon 2.11% | U251 CNS 0.294% | PC-3 prostate -12.8% | SK-MEL-5 melanoma -21.4% | LOX IMVI melanoma -15% | SK-MEL-2 melanoma -32.9% | SN12C renal 5.21% | UO-31 renal -4.7% | A498 renal -1.78% | MOLT-4 leukemia 8.94% | SR leukemia -13.2%
